# CRFBP-R2 block: antagonists of CRF-BP/CRF-R2 complex, primary screen, cell-based, HEK293, calcium dye fluorescence, uHTS | CRF-induced calcium fluorescence | inhibition, % at 11.8 µM | actives 0.59% (n = 350,000) | AID 588475, 2011;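 active means inhibition of the ligand-induced calcium signal above about 50% at the single tested concentration, limit read from the data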
# Cardio protect: cardioprotection against H2O2-induced cell death, primary screen, uHTS, H9c2 cells, ATPLite luminescence; actives 0.63% (n = 360,000); AID 588492, 2011; protection from H2O2 cell death, % at 20 µM; H9c2 cardiomyocytes, H2O2 injury protection, 2 h;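 active means compounds giving at least 50% protection of heart cells from peroxide-induced death in the single-dose screen, raw or plate-pattern-corrected value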
# CRFBP-R2 agonist: agonists of CRF-BP/CRF-R2 complex, primary screen, cell-based, HEK293, calcium dye fluorescence, uHTS; actives 0.46% (n = 350,000); calcium dye fluorescence (FLIPR); percent of saturating CRF peptide response; activation, % at 13.2 µM; CRF-binding protein / CRF receptor 2 complex (human); AID 588473, 2011;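 active means activation of at least 50%, plus an integration ratio under a set limit after plate pattern correction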
# TAG inh: inhibitors of triacylglycerol accumulation, primary screen, cell-based, uHTS, fluorescence, H9c2; H9c2 cells, Nile Red lipid (TAG) fluorescence; cells loaded with 200 µM oleic acid; AID 651582, 2012; inhibition, % at 12.5 µM; actives 0.66% (n = 230,000);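 active means pattern-corrected inhibition of lipid staining of at least 50% with the nuclear-stain viability signal not falling by more than 50%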
# SKN-1 block: suppressors of acrylamide-induced Pgst-4::GFP reporter in worms, primary screen, SKN-1 inhibitor project, whole organism, uHTS, GFP/RFP fluorescence ratio, strain VP596. inhibition, % at 21.8 µM. C. elegans VP596 Pgst-4::GFP/RFP ratio, 24 h. actives 0.49% (n = 360,000). AID 624304, 2012;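 active means interference check ratio from 0.5 to 1.5 plus GFP to RFP signal ratio inhibition reaching or exceeding a fixed threshold, cut at about 30% in these data, passing the limit was not always enough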
# hiPSC survival: enhancers of single-cell hiPSC survival, primary screen, ATPlite luminescence | 100% = ROCK inhibitor wells, 0% = DMSO | survival enhancement, % at 20 µM | actives 0.044% (n = 360,000) | AID 602274, 2012; in the data active means survival enhancement above about 18%;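 further: cells exposed to compounds for 16 hours before the ATP read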
# A number is an active result; 0 = inactive; - = no result given; ! = not confirmed by another sample. Most compounds without a hit are left out; they make up all but 2.5% or so of the library.
SMILES,CRFBP-R2 block,Cardio protect,CRFBP-R2 agonist,TAG inh,SKN-1 block,hiPSC survival
O=C(Nc1ccc2oc(-c3ccccc3)nc2c1)c1cccnc1,0,0,0,0,39,0
CCc1ccc(C(C)NC(=S)NC2CCCCC2)cc1 (stereo not drawn),71.1,0,0,-,0,0
COc1ccc(-c2nc3c4ccccc4ccn3c2Cc2ccccc2C(F)(F)F)cc1OC,-,0,-,-,0,0
N#Cc1cccc(S(=O)(=O)NCC(=O)OCC(=O)NCc2ccccc2)c1,0,0,0,0,0,0
CCN(CC(=O)Nc1ccc(OC)cc1)C(=O)CSCC(=O)Nc1cc(C)on1,0,0,0,0,0,0
CCn1cc(C(=O)NCc2cccc(F)c2)c(=O)c2cc(F)c(N3CCN(C(=O)c4ccco4)CC3)cc21,0,55,0,0,0,0
Oc1ccc(C[C@H]2CNC(=S)N2C[C@H]2CCCN2C[C@H](Cc2ccccc2)N2C[C@H](Cc3ccc(O)cc3)N(CCc3ccccc3)C2=S)cc1,-,0,-,-,0,0
O=C(NNC(=O)c1cccc(S(=O)(=O)N2CCCCC2)c1)c1ccccc1,103,0,0,0,0,0
Cc1ccc(-c2ccc(=O)n(Cc3cc(C)ccc3C)n2)cc1,123.3,0,0,-,0,0
CNc1nc(-c2c(C)[nH]c3ccc(OC)cc23)cs1,88,0,0,-,0,0
COc1ccc(N2CCN(C(=O)COC(=O)COc3cc(C)cc(C)c3)CC2)cc1,0,0,0,0,0,0
Cc1ccc(Cn2c(CCNc3nc(-c4ccc(Cl)c([N+](=O)[O-])c4)cs3)nc3cc(C(=O)NCCCO)ccc32)cc1,0,70,0,0,0,0
CN1C(=O)N(c2cccc3ccccc23)C(n2cncn2)C1(C)C (stereo not drawn),0,0,0,0,0,0
C[C@@H]1CNC(=O)c2c(C(=O)NC3CCN(C(=O)OC(C)(C)C)CC3)ncn21,-,0,-,-,0,0
CC(=O)c1ccc(-c2cnc3c(NC=O)cc(-c4ccccc4Oc4ccccc4)cn23)cc1,-,0,-,0,0,0
c1ccc(-c2nc(-c3ccncc3)no2)cc1,0,0,0,0,69,0
CC(C)Cn1cnc2c(SCc3ccccc3)nc(N)nc21,67.7,0,0,0,0,0
CC(C)n1nc(C(=O)Nc2nc3ccccc3[nH]2)c2ccccc2c1=O,0,60,0,0,0,0
Cc1ccc(C(=O)N/N=C\c2ccc(-c3ccc(Cl)cc3)o2)cn1,0,59.9,0,0,0,0
O=C(CCn1c(=O)c2ccccc2n(CC(=O)NCCC2=CCCCC2)c1=O)NCc1ccco1,0,0,0,-,35,0
O=S1(=O)CC(N2CC=CC2)CN1Cc1cn(Cc2ccc(Cl)cc2)nn1 (stereo not drawn),-,-,-,-,0,0
CCC(C)NC(=O)c1ccc(Cl)c(S(=O)(=O)Nc2ccccc2N2CCOCC2)c1 (stereo not drawn),0,0,0,0,0,0
O=C(Nc1ccccc1)Nc1ccc(O)c2ccccc12,70.1,-,0,-,-,-
CCOc1ccc2ccccc2c1C(=O)N[C@@H]1C(=O)N2[C@@H]1SC(C)(C)[C@@H]2C(=O)O,0,77.9!,0,0,0,0
Cc1cccc(C(=O)NC(=S)NNC(=O)Cc2ccccc2)c1,0,0,137,0,0,0
SMILES,CRFBP-R2 block,Cardio protect,CRFBP-R2 agonist,TAG inh,SKN-1 block,hiPSC survival
O=C(NCCc1ccccc1)C(=O)NCC1CCCN1S(=O)(=O)c1ccccc1 (stereo not drawn),0,0,0,0,0,0
COc1cc(/C=C2\COC/C(=C\c3ccc(O)c(OC)c3)C2=O)ccc1O,0,53,0,0,0,0
CCOC(=O)NNC(=O)c1[nH]c2ccc(Br)cc2c1-c1ccccc1,57,0,0,-,0,0
COc1ccc(C2=CC(c3ccc(Cl)cc3)n3cnnc3N2)cc1OC (stereo not drawn),0,0,80,0,0,0
COC(=O)CN1C(=S)N(c2ccc(OC)cc2)C(=O)/C1=C/c1ccc(N2CCOCC2)cc1,0,0,0,0,37,0
COc1ccc(N2C(=O)c3cccc4cccc(c34)C2=O)cc1,0,0,85.2,0,0,0
Cc1ccc(Nc2nc(-c3c(C)nc4ccccn34)cs2)cc1,66,0,0,-,0,0
CCCCc1ccc(-c2nc(-c3ccncc3)no2)cc1,0,0,0,0,0,0
Cc1ccc(S(=O)(=O)N2[C@@H](c3ccc(Br)cc3)C(C(=O)O)=CC[C@H]2c2cccc(C)c2)cc1,86,0,0,0,0,0
CSc1nc2ccc(S(=O)(=O)Nc3c(C)n(C)n(-c4ccccc4)c3=O)cc2s1,0,106.1,0,-,0,0
COc1cc(OC)cc(-c2c(C#Cc3ccsc3)c3cc(-c4ccc5[nH]ccc5c4)ccc3n2C)c1,0,0,0,-,0,0
COC(=O)[C@]12CCCCC=C1N(Cc1cccc3ccccc13)C(=O)[C@H](CC(=O)N1CCSCC1)C2,-,-,-,-,0,0
CC#CC[N+](C)(C)CCCCCCCC,0,0,0,0,0,0
COc1cc(/C=C2\SC(=S)N(CCC(=O)Nc3ccccc3)C2=O)cc(OC)c1OC,0,0,0,0,0,0
C=CCNC(=O)c1onc(CSc2cccc(OC)c2)c1C(=O)NCC=C,0,0,0,0,0,0
CCN(C(=O)COC(=O)/C=C/c1ccc(O)c(OC)c1)C1CCS(=O)(=O)C1 (stereo not drawn),0,0,0,-,0,0
COc1cc(OC)c(C=NNC(=S)NC23CC4CC(CC(C4)C2)C3)c(OC)c1,0,0,0,0,0,0
S=C(Nc1cccc(Cl)c1)N(CCCN1CCCC1)Cc1cccn1Cc1ccc(Cl)cc1,0,0,0,0,0,0
CCOc1ccc(-n2c(SCc3ccc([N+](=O)[O-])cc3)nnc2-c2ccc(OC)cc2)cc1,53,0,0,-,0,0
CN(C)c1ccc2nc3ccc(=O)cc-3sc2c1,0,0,0,0,0,0
COc1ccc2[nH]c(=O)c(CNc3cccc(C)c3)cc2c1,0,0,0,0,0,0
